Screens (PubChem BioAssay)
M1 antag – antagonists of human M1 muscarinic receptor. hit rate 1.3% among 360,000. inhibition, % at 3 µM. P11229. CHO-K1 hM1, Fluo-8 calcium fluorescence, ACh EC80 antagonist;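 active means percent inhibition above its own plate's cutoff, namely the mean of that plate's compound wells plus 3 SD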;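 further: peak over basal fluorescence ratio during 140 s after agonist addition; 0% = ACh EC80 plus DMSO and 100% = DMSO alone without agonist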
Target sequence (P11229 whole entry, looked up): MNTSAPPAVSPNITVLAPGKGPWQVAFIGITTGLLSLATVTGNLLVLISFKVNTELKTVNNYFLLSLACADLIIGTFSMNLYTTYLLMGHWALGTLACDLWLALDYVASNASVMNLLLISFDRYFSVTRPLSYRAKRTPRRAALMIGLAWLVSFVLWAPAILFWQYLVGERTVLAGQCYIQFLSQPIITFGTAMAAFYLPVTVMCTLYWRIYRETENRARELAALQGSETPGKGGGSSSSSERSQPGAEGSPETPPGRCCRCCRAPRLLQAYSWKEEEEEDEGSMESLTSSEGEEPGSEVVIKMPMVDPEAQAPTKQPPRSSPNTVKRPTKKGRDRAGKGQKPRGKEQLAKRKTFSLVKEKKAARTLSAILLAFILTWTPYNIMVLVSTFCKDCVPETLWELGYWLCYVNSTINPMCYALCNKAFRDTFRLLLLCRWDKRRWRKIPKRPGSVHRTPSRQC
M1 PAM – human CHRM1 positive allosteric modulation; activation, % at 3 µM; CHO-K1 hM1, Fluo-8 calcium fluorescence, ACh EC20; 0% = ACh EC20, 100% = maximal ACh; P11229; hit rate 0.088% among 360,000; in the data active means activation above about 19%, passing the limit was not always enough
CHRM1 agonist – activates human CHRM1 receptor | P11229 | CHO-K1 hM1, Fluo-8 calcium fluorescence, agonist mode; 0% DMSO, 100% acetylcholine EC100 | activation, % at 3 µM | hit rate 0.33% among 360,000 | AID 588814;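 active means activation above the run's mean compound activation plus 3 SD, cut at about 16% in these data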;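 further: peak over basal fluorescence ratio within a 140 s kinetic read after compound addition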
Myeloid diff 2 – compounds promoting myeloid differentiation; ER-HoxA9 myeloid progenitors, lysozyme-GFP differentiation, flow cytometry; calls only at 10 µM; hit rate 1% among 360,000; AID 624256;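 active means normalized GFP-positive differentiation at or above the plate's own cutoff, the solvent-only control mean plus 3 SD; inconclusive means no clear call, values can overlap the other calls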;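 further: cells exposed to compound for four days before flow analysis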
SKN-1 inh – blocks SKN-1 activity in C. elegans; inhibition, % at 21.8 µM; C. elegans VP596 Pgst-4::GFP/RFP ratio, acrylamide-induced, 24 h; hit rate 0.49% among 360,000;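 active means interference check ratio from 0.5 to 1.5 plus GFP to RFP signal ratio inhibition reaching or exceeding a fixed threshold, cut at about 30% in these data, passing the limit was not always enough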
ATG4B inhibitor – ATG4B (human) cysteine protease inhibition. Q9Y4P1. ATG4B cleavage of LC3-PLA2, NBD-HPC fluorescence, 1 h. inhibition, % at 8.33 µM. hit rate 0.51% among 340,000. AID 504462; in the data active means inhibition above about 40%
* = called active by the depositor; i = inactive; u = inconclusive; x = not tested or not shown; + = active, no number; ! = not active in a repeat. An excerpt weighted towards active compounds, which were near 3.5% of everything screened.

SMILES | M1 antag | M1 PAM | CHRM1 agonist | Myeloid diff 2 | SKN-1 inh | ATG4B inhibitor
COc1ccccc1C(=O)Nc1nc2cc3c(cc2s1)OCCO3 | -5 | -2 | -2 | + | 0 | -7
CCCc1nnc(SCC(=O)Nc2ccccc2Cl)n1CC1CCCO1 (centres undefined) | -7 | 12 | 6 | i | -3 | 5
O=C(NCCc1ccccc1)c1cccc(NC(=O)C2CC2)c1 | 0 | 7 | 1 | + | -13 | 2
COCCCNC(=O)COc1ccc2oc3c(c2c1)CCCC3 | -4 | 3 | -6 | i | 36* | 2
Cc1nn2c(C(F)(F)F)c3c(nc2c1-c1ccccc1)CCC3 | 4 | -5 | -5 | i | 5 | -8
Cc1nnc(SCC(=O)Nc2ccc(S(=O)(=O)N3CCCC3)cc2)n1N | 54* | -21 | -3 | i | 13 | -11
CCOC(=O)c1[nH]c2ccc(OC)cc2c1NC(=O)CN1CCc2ccccc2C1 | 23* | -9 | -2 | i | 19 | -11
Cn1c(=O)c(NCCO)c2c3c(cccc31)C(=O)c1ccccc1-2 | 6 | -16 | 70* | i | -5 | i
COc1ccc(OCCNC2CCCC2)cc1 | -5 | 10 | -8 | i | -1 | 11
Cc1c(C(=O)NCCC2=CCCCC2)oc2ccc(S(=O)(=O)N3CCC4(CC3)OCCO4)cc12 | 35* | -12 | -1 | i | 25 | -1
CN(C)CCCCCNCCCNC(=O)/C=N\O | -25 | 10 | -4 | i | -7 | 3
CC(=O)N1N=C(c2ccccc2OC(=O)/C=C/c2ccccc2)CC1c1ccccc1 (centres undefined) | x | x | x | x | x | 0
CC1CCCN(S(=O)(=O)c2ccc(C(=O)Nc3nnc(-c4ccccn4)o3)cc2)C1 (centres undefined) | 0 | 0 | -4 | i | 10 | 5
Cc1cnc(C(=O)N(CCCn2ccnc2)C2C(=O)Nc3ccccc3N=C2c2ccccc2)cn1 (centres undefined) | -3 | 1 | -12 | i | 37* | x
COCCNC(=O)C1CCCN(Cc2ccccc2)CC1 (centres undefined) | -5 | 5 | -7 | i | 4 | x
COc1cc(OC)c(NS(=O)(=O)c2cc(C(=O)OCC(=O)NCC3CCCO3)ccc2OC)cc1Cl (centres undefined) | 5 | -2 | -3 | i | 2 | -16
O=C(NCc1ccc(F)cc1)C(c1ccccc1)N(C(=O)c1csnn1)c1ccccc1 (centres undefined) | 29* | -20 | -9 | i | -4 | 3
COc1cc(/C=N/Nc2nc(Nc3ccc(C)cc3)nc(-n3nc(C)cc3C)n2)cc(OC)c1OC | 26 | -4 | -3 | i | 5 | -24
CC1(C)Cc2ccccc2C2=NNC(=O)C2=N1 | -3 | 7 | -4 | + | 0 | 8
O=C(Nc1ccc(N2CCOCC2)cc1)Nc1ccc2nc(-c3ccco3)c(-c3ccco3)nc2c1 | 33* | -15 | -2 | x | 5 | 2
CC(=O)c1c(N2CCCCC2)nc(=S)n(Cc2ccccc2)c1C | -3 | -7 | -5 | i | 4 | 1
O=C(N1CCCC1)C12CC3CC(CC(Cl)(C3)C1)C2 | -9 | 2 | -4 | i | 5 | -4
CCS(=O)(=O)NCc1ccc2c(c1)cc(C)n2C | -14 | 7 | -10 | i | 18 | -7
Cc1nc(NCc2ccccn2)c2c3c(sc2n1)CCCC3 | -4 | 11 | -14 | + | 0 | 2
COc1ccc(C(=O)C[n+]2ccc3c(c2)nc(-c2ccccc2)n3C)cc1 | 57* | -22 | -12 | i | 5 | -12
SMILES | M1 antag | M1 PAM | CHRM1 agonist | Myeloid diff 2 | SKN-1 inh | ATG4B inhibitor
CCOC(=O)C(=COC(=O)c1ccccc1)NC(=O)Cc1ccccc1 | -2 | 3 | -1 | i | -7 | -1
CCOC(=O)c1c(NC(=O)CSc2nnc(-c3ccccc3C)n2C)sc(C(C)=O)c1C | 46* | -19 | -4 | i | 9 | 7
CC(=O)C1CCC2C3CC(O)C4=CC(=O)CCC4(C)C3C(=O)CC12C (centres undefined) | -1 | 1 | -1 | + | 6 | -4
N#Cc1ccccc1S(=O)(=O)N1CCN(c2nc(-c3cccnc3)nc3ccccc23)CC1 | 50* | -19 | -2 | i | -2 | -5
CC(C)NS(=O)(=O)c1ccc(NC(=O)C(C)Oc2ccc(C(=O)c3ccccc3)cc2)cc1 (centres undefined) | 66* | -19 | 57* | i | 11 | -4
Cc1cccn2c(=O)c(/C=C(\C#N)C(N)=O)c(N3CCN(Cc4ccc5c(c4)OCO5)CC3)nc12 | 70* | -27 | -8 | i | 1 | 7
CCc1ccc(NC(=O)Nc2cnccn2)cc1 | -4 | 7 | -4 | i | 20 | -8
Cn1c(=O)n(CCc2ccccc2)c(=O)c2c1nc1n2CCN1Cc1ccco1 | 32* | -7 | 0 | i | 19 | -6
CCN(CC(=O)NC1CCS(=O)(=O)C1)S(=O)(=O)c1cc(Br)ccc1Br (centres undefined) | -5 | 5 | 4 | i | -5 | -9
Cn1c2ccccc2c2nnc(SCC(=O)NC3CC3)nc21 | -1 | 1 | -7 | i | 3 | -2
N/N=C(\c1ccccc1)C12CN3CN(CN(C3)C1)C2 | 58* | -27 | -9 | i | 1 | 1
Cc1nc(CN2CCCCC2)c(O)c(=O)[nH]1 | -18 | 11 | 0 | i | -20 | 1
CCOC(=O)C1=C(C)N=c2sc(=Cc3cc(Cl)c(OCC(=O)O)c(Cl)c3)c(=O)n2C1c1cccc(OC)c1 (centres undefined) | -6 | -8 | 4 | + | -1 | x
O=S(=O)(c1ccc(NC(=S)N2CCCCC2)cc1)N1CCCCC1 | -7 | -1 | 2 | i | -1 | x
CN(CC(O)COC(c1ccccc1)c1ccccc1)C1CCCCC1 (centres undefined) | 30* | -32 | -12 | i | 5 | -6
C=CCOc1ccc(/C=C2\SC(=S)N(NS(=O)(=O)c3ccc(C)cc3)C2=O)cc1 | -3 | 4 | -4 | i | 1 | 33
CCOC(=O)C1=C(COC(=O)[C@H](C)NS(=O)(=O)c2ccc(NC(C)=O)cc2)NC(=O)NC1C (some centres undefined) | -10 | 7 | -3 | i | 5 | -6
Cc1cc(=O)oc2cc(OCC(=O)Nc3ccc4[nH]c(=O)[nH]c4c3)ccc12 | 3 | 2 | -3 | x | 4 | -4
Cc1cccc(N=Nc2c(O)[nH]c3ccc(Br)cc23)c1 | -4 | 4 | -3 | i | 20 | 2
CCCCCCNCc1ccc(Br)cc1 | -11 | -3 | 16* | i | 6 | 4
